# Reference: PMC5540273 (PLoS ONE, 2017)
# Tested on: T1, RSK4(Kin.Dom.1-N-terminal)
# T1 construct: gene RPS6KA6
# Details: concentration: 1 μM, replicates: in singlicate; n = 1
# 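Further: KINOMEscan kinase panel screen.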
row,SMILES,%Inh
1,CN(c1ccc(NC(=O)Nc2cc(C(F)(F)F)ccc2F)cc1)c1ccnc(Nc2ccc(S(N)(=O)=O)cc2)n1 [GW809893],5%
2,Nc1ncnc2c1nc(-c1ccccc1)n2-c1ccccc1 [SKF-97293],36%
3,CN1CCN(CCCNc2nccc(-c3c(-c4ccc(F)cc4)nn4cc(C(F)(F)F)ccc34)n2)CC1 [GW621581],0%
4,O=C(Nc1cccc(-c2nn3ccccc3c2-c2ccnc(Nc3cccc(C(F)(F)F)c3)n2)c1)c1c(F)cccc1F [GSK292658],0%
5,COc1cc(Nc2nccc(N3CCC(NC(=O)Nc4cccc(C(C)=O)c4)C3)n2)cc(OC)c1OC (stereo not shown) [GSK1379753],15%
6,Cl.Cl.NCC(C(=O)Nc1cc(Br)c(-c2ccnc3[nH]ccc23)s1)c1ccccc1 (stereo not shown) [GSK1269851],0%
7,COc1ccc(Nc2nccc(NCCNC(=O)c3cc4ccccc4s3)n2)cc1 [GSK1379896],0%
8,Cc1ccc(F)c(C(=O)Nc2cccc(-c3nn4ccccc4c3-c3ccnc(Nc4cccc(F)c4)n3)c2)c1F [GSK361061],0%
9,Cl.Cl.NCC(NC(=O)c1cc(-c2ccccc2)c(-c2ccnc3[nH]ccc23)s1)c1ccccc1 (stereo not shown) [GSK1321561],0%
10,Cc1cccc(Nc2nc(N[C@H]3CCNC3)ncc2C(N)=O)c1.Cl [GSK2197149],30%
11,COc1cccc(C2=C(Nc3ccc(Cl)c(C(=O)O)c3)C(=O)NC2=O)c1 [SB-390769],100%
12,O=C(Nc1cccc(-c2nn3ccccc3c2-c2ccnc(Nc3cccc(F)c3)n2)c1)c1c(F)ccc(F)c1Cl [GSK357952],4%
13,COc1cccc(NC(=O)NC2CCN(c3ccnc(Nc4cc(OC)c(OC)c(OC)c4)n3)C2)c1 (stereo not shown) [GSK1379763],0%
14,O=c1[nH]cc(-c2ccc(N3CCOCC3)cc2)c2sc(-c3cn[nH]c3)cc12 [GSK2276055],0%
15,CC(C)(C)c1ccc2nccc(Nc3cccc(O)c3)c2c1 [GW856795],0%
16,COc1ccc(Nc2nccc(N3CCC(NC(=O)Nc4cccc(OC)c4)C3)n2)cc1 (stereo not shown) [GSK1379742],0%

row,SMILES,%Inh
1,CCS(=O)(=O)c1ccc(OC)c(Nc2nccc(-c3c(-c4cccc(NC(=O)c5c(F)cccc5F)c4)nn4ncccc34)n2)c1 [GSK326180],0%
2,CC(C)c1nc(-c2cccc(NS(=O)(=O)c3c(F)cccc3F)c2F)c(-c2ccnc(Nc3ccc(N4CCOCC4)nc3)n2)s1 [GSK2008607],10%
3,Fc1ccc(-c2ncn(C3CCNCC3)c2-c2ccnc(Oc3ccc(-c4ccccc4)cc3)n2)cc1 [SB-245391],18%
4,O=C(Nc1n[nH]c2cc(-c3ccoc3)ccc12)C1CC1 [SB-738481],3%
5,Nc1ncc(-c2cccnc2)c2scc(-c3ccc4c(c3)CCN4C(=O)Cc3ccccc3)c12 [GSK683281],0%
6,Nc1ncc(-c2ccc3nccc(-c4ccncc4)c3c2)cc1S(=O)(=O)N1CCOCC1 [GSK1627798],14%
7,C[C@@H]1CC[C@@H](C(=O)Nc2ccccc2)CN1c1cc(-c2ccc3c(N)n[nH]c3c2)nc(N)n1 [GSK2286062],0%
8,Cn1cc(-c2ccc3c(c2)CCN3C(=O)Cc2cccc(F)c2)c2c(N)ncnc21 [GSK2603358],0%
9,Cc1ccc(C(=O)N2CC[C@@H](O)C2)cc1-n1c(C)cc(OCc2ccc(F)cc2F)c(Br)c1=O,0%
10,CN1CCN(Cc2cccc(-c3ccc4c(Nc5ccc(Oc6ccccc6)cc5)ccnc4c3)c2)CC1 [GW578342],0%
11,CN(C)S(=O)(=O)c1cc(-c2ccc3nccc(-c4cccc(S(N)(=O)=O)c4)c3c2)cnc1N [GSK1669921],2%
12,COc1cc(Nc2nccc(-c3c(-c4cccc(NC(=O)c5c(F)cccc5F)c4)nn4ncccc34)n2)cc(OC)c1OC [GSK327238],10%
13,COCCOCCOc1cc2ncc3c4ccc(C#N)cc4[nH]c3c2cc1OC,90%
14,Cc1ccc(C(=O)Nc2ccc(Nc3ccnc4cc(-c5nccs5)ccc34)cc2O)cc1.Cl [GW494702],0%
15,CC(=O)N1CCN(c2ccc(Nc3nccc(-c4sc(C(C)C)nc4-c4cccc(NS(=O)(=O)c5cccc(Cl)c5)c4)n3)cn2)CC1 [GSK1660437],0%
